{
  "source": "PubChem BioAssay (Tox21)",
  "note": "Records with an inconclusive call do not appear. Where a call stands in place of a potency, no number is given. Calls of active or inactive are those of the source. Calls follow the shape of the dose curve; as a rule, active = well fitted cell-killing curve with a large enough effect in the repeat runs; inconclusive = weak or mixed curves; inactive = flat fitted curve, though single readings scatter.",
  "data": [
    {"experiment": "qHTS RealTime-Glo MT Cell Viability Assay in HepG2 cells - 16 hour (AID 1224885); also: nearly all actives have a fitted effect of over 50% in size", "conditions": "RealTime-Glo luminescence; series mostly up to 76.8 µM", "procedure,_shortened": "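HepG2 cells were seeded at 600 cells/well together with NanoLuc luciferase and a cell-permeant prosubstrate, preincubated 5 h at 37 C/5% CO2, then pin-dosed with compounds in DMSO. Nonlytic luminescence from viable cells was read at each time point.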", "values": [
      {"compound": "CC1=C(/C=C/C(C)=C/C=C/C(C)=C/CO)C(C)(C)CCC1", "Potency": "inactive"},
      {"compound": "NCc1cccc(CN)c1", "Potency": "inactive"},
      {"compound": "CN(C)c1cccc(O)c1", "Potency": "inactive"},
      {"compound": "OCC1CCCO1", "note": "(stereo not drawn)", "Potency": "inactive"},
      {"compound": "CCCCC(CC)C(=O)OCCOCCOCCOC(=O)C(CC)CCCC", "note": "(stereo not drawn)", "Potency": "inactive"},
      {"compound": "O=S(=O)(O)CCS", "Potency": "inactive"},
      {"compound": "Oc1ccc2ccccc2c1", "Potency": "inactive"},
      {"compound": "Cc1ccc(C(=O)O)o1", "Potency": "inactive"},
      {"compound": "ClC1=C(Cl)C(Cl)(Cl)C(Cl)=C1Cl", "Potency": "inactive"},
      {"compound": "OC[C@@H](O)[C@H](O)[C@H](O)[C@@H](O)CO", "Potency": "inactive"},
      {"compound": "CCOC(=O)/C=C\\C(=O)OCC", "Potency": "inactive"},
      {"compound": "CC1=CC[C@H]2C[C@@H]1C2(C)C", "Potency": "inactive"},
      {"compound": "O=C(c1ccc(O)cc1)c1ccc(O)cc1O", "Potency": "inactive"},
      {"compound": "CCc1ccccc1O", "Potency": "inactive"},
      {"compound": "COCC(C)O", "note": "(stereo not drawn)", "Potency": "inactive"},
      {"compound": "CC(C)NCC(O)COc1cccc2ccccc12", "note": "(stereo not drawn)", "Potency": "inactive"},
      {"compound": "CCCCCCOC(C)=O", "Potency": "inactive"},
      {"compound": "CC(C)n1c(/C=C/[C@@H](O)C[C@@H](O)CC(=O)O)c(-c2ccc(F)cc2)c2ccccc21", "Potency": "inactive"},
      {"compound": "c1ccc2ccccc2c1", "Potency": "inactive"},
      {"compound": "CC(C)(C)C1CCC(O)CC1", "note": "(stereo not drawn)", "Potency": "inactive"},
      {"compound": "O=S(=O)(O)c1cc(S(=O)(=O)O)c2c(N=Nc3ccccc3)c(O)ccc2c1", "Potency": "inactive"},
      {"compound": "Cn1c([N+](=O)[O-])cnc1COC(N)=O", "Potency": "inactive"},
      {"compound": "CCCCCCCCC", "Potency": "inactive"},
      {"compound": "Cc1ccc(N)c(S(=O)(=O)O)c1", "Potency": "inactive"},
      {"compound": "C=C(C)C(=O)OCCCCCC", "Potency": "inactive"},
      {"compound": "Oc1c(Cl)cc(Cl)c(Cl)c1Cl", "Potency": "inactive"},
      {"compound": "Cc1cc(O)c2c(c1)C(=O)c1cc(O)cc(O)c1C2=O", "Potency": "inactive"},
      {"compound": "Nc1c(S(=O)(=O)O)cc(Br)c2c1C(=O)c1ccccc1C2=O", "Potency": "inactive"}
    ]}
  ]
}
